# Screens deposited in PubChem by several laboratories.
# Rpn11 inh: inhibitors of human proteasome Rpn11; human 26S proteasome, Ub4-pepOG fluorescence polarization; 20S core pre-blocked with epoxomicin; inhibition, % at 20 µM; hit rate 0.59% among 360,000; AID 588493;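 active means inhibition at 20 µM, scaled to each plate's controls, above about 33%, limit read from the data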
# Target sequence (O00487 whole entry, looked up): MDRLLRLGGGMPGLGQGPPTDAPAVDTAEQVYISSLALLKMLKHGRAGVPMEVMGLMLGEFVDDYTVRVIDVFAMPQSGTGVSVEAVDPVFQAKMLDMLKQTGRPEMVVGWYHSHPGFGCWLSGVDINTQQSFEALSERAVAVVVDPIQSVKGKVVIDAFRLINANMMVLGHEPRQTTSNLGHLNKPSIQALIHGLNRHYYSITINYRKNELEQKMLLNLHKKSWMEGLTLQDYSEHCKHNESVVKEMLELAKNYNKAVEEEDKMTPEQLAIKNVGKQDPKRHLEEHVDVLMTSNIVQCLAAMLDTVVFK
# PP1 inh: PP1-alpha (human) inhibition in PP5 counter-screen; inhibition, % at 6.7 µM; P62136; hit rate 0.9% among 320,000; AID 2235; purified PP1alpha, OMFP fluorescence;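 active means inhibition above the mean inhibition of all tested compounds plus 3 SD, computed separately for each screening campaign, cut at about 15% in these data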
# Target sequence (P62136 whole entry, looked up): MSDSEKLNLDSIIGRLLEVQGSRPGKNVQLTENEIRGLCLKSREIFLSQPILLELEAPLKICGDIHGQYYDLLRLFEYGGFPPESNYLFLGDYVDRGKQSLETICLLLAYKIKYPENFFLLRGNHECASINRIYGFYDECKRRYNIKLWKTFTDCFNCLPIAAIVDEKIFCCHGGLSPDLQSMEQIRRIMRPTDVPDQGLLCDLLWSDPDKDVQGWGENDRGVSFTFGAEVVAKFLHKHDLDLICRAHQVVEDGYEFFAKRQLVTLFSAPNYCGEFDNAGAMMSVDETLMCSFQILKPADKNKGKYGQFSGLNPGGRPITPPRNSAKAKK
# PREPL inhibitor: inhibitors of human prolyl oligopeptidase-like enzyme PREPL; Q4J6C6; recombinant PREPL, fluorescence polarization activity-based probe; inhibition, % at 5.96 µM; hit rate 0.68% among 320,000; AID 2751;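 further: 0% = enzyme with DMSO and 100% = wells lacking enzyme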
# PP5 inh: PP5 (human) phosphatase inhibition; AID 1987; P53041; inhibition, % at 6.7 µM; hit rate 0.18% among 320,000; purified PP5c, OMFP substrate fluorescence;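 active means inhibition above the campaign's mean inhibition across all tested compounds plus 3 SD, cut at about 9.5% in these data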;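 further: 0% = DMSO only and 100% = 100 µM cantharidin control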
# NadD inh: blocks S. aureus nicotinate mononucleotide adenylyltransferase; purified NadD enzyme, colorimetric absorbance read-out; inhibition, % at 20 µM; hit rate 0.78% among 360,000; in the data active means inhibition above about 26%
# PP5 inh confirm: confirmation of human PP5 phosphatase inhibitors; shares compounds with PP5 inh; Purified PP5, fluorogenic phosphatase substrate, fluorescence; inhibition, % at 6.7 µM; hit rate 22% among 460; AID 2331; in the data active means inhibition above about 9.5%
# PP1 inh counter: PP1 phosphatase inhibition, counter-screen for PP5 inhibitors; shares compounds with PP5 inh; inhibition, % at 6.7 µM; hit rate 4% among 460; PP1 enzyme, fluorescent phosphatase substrate; in the data active means inhibition above about 16%
# PP1 confirm: confirmation of human PP1 phosphatase inhibitors; shares compounds with PP1 inh; inhibition, % at 6.7 µM; hit rate 52% among 1,900; purified PP1alpha, OMFP substrate fluorescence;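 active means mean PP1 inhibition above a set limit taken from the earlier primary screen, cut at about 15% in these data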
# PP5 counter: counter-screen for PP1 inhibitors: human PP5 phosphatase inhibition; shares compounds with PP1 inh; purified PP5c, OMFP fluorescence; inhibition, % at 6.7 µM; hit rate 4% among 1,900;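 active means mean PP5 inhibition over triplicate wells above about 9.5% taken from the earlier PP1 screen, limit read from the data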
# PREPL inh cf: human PREPL inhibition, confirmation. shares compounds with PREPL inhibitor. recombinant PREPL, fluorescence polarization activity probe. inhibition, % at 5.96 µM. hit rate 67% among 2,000;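 further: 0% = protein with DMSO and 100% = wells lacking protein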
# Rpn11 inh conf: confirmation of human proteasome Rpn11 inhibitors. shares compounds with Rpn11 inh. purified human 26S proteasome, Ub4-pepOG fluorescence polarization; proteasome pretreated with epoxomicin. inhibition, % at 20 µM. hit rate 29% among 1,900; in the data active means inhibition above about 40%
# MMP-2 inh: blocks human MMP-2, flagging nonselective RPN11 hits; shares compounds with Rpn11 inh; recombinant MMP-2, FRET peptide cleavage fluorescence; inhibition, % at 20 µM; hit rate 4% among 1,900; AID 602330; in the data active means inhibition above about 40%;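 further: human MMP-2 activated beforehand with APMA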
# Thrombin inh: thrombin (bovine) inhibition counter-screen; shares compounds with Rpn11 inh; inhibition, % at 20 µM; AID 602333; bovine thrombin cleavage of Ub4-pepOG, fluorescence polarization; hit rate 13% among 1,900;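 active means mean inhibition at least 40% at 20 µM, or signal 3 deviations below plate average, so some actives read negative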;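 further: plate controls were thrombin with DMSO for no effect and buffer wells lacking thrombin for full effect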
# NadD conf: NadD (S. aureus) inhibition, single concentration confirmation | purified S. aureus NadD, colorimetric enzyme assay | shares compounds with NadD inh | hit rate 13% among 2,000 | inhibition, % at 20 µM; in the data active means inhibition mostly above about 42%, no sharp cut-off; inactive means mostly below about 42%
# * hit, by the source's call; x = no result given. Only some compounds are listed: those with a hit (about 2.4% of all), similar ones and a draw of the others. Unless noted, no stated cut-off is given here; in the data, active means inhibition above about 43%; inactive means the rest.
SMILES,Rpn11 inh,PP1 inh,PREPL inhibitor,PP5 inh,NadD inh,PP5 inh confirm,PP1 inh counter,others
COc1ccc2nc(Nc3nc(CSc4nnnn4-c4ccccc4)cc(=O)[nH]3)nc(C)c2c1,8,2,9,4,10,x,x,
C[C@]12C=CC(=O)C=C1CC[C@@H]1C2=CC[C@]2(C)[C@@H](C(=O)CN3CCN(c4cc(N5CCCC5)nc(N5CCCC5)n4)CC3)CC[C@@H]12,34,26*,26,13*,33*,x,x,PP1 confirm=50*;PP5 counter=25*;NadD conf=0
Nc1c(C(=O)NCc2ccc3c(c2)OCO3)c2nc3ccccc3nc2n1CCCN1CCOCC1,51*,4,52*,9.7*,-7,13*,4,PREPL inh cf=54*;Rpn11 inh conf=25;MMP-2 inh=-26;Thrombin inh=-5
Cc1cc(C(=O)N(C2CCCCC2)C2CCCCC2)no1,-2,-10,-1,9.7*,-6,-4,-4,
O=C(NCc1ccccc1)c1ccc2nc(-c3ccco3)c(-c3ccco3)nc2c1,8,28*,61*,2,45*,x,x,PP1 confirm=8;PP5 counter=7;PREPL inh cf=43*;NadD conf=7
O=C(Cn1nnc(-c2ccccc2F)n1)Nc1ccc2c(c1)OCCO2,-1,2,-10,0,-8,x,x,
O=C(Nc1nnc(COc2ccc(F)cc2)s1)Nc1ccccc1F,4,-2,22,0,1,x,x,
O=C(N1CCOCC1)N1CCN(C(c2ccccc2)c2ccccc2)CC1,1,-4,3,10*,3,-2,-4,
CC(C)C[C@H]1CN=C(Nc2ccccc2)N1CC1CCC(C(C)(C)C)CC1 (some centres undefined),-12,11,25,4,6,x,x,
CC1CC(C)CN(C(=O)c2ccc3c(=O)n(Cc4ccc5c(c4)OCO5)c(=S)[nH]c3c2)C1 (centres undefined),-11,14,-11,11*,32*,2,4,NadD conf=5
O=C1C(Cl)=C(N2CCN(c3ccccc3[N+](=O)[O-])CC2)C(=O)c2ccccc21,-5,9,58*,14*,10,24*,5,PREPL inh cf=44*
CCC(=O)Nc1cccc(C2=NOC3(C2)C[C@@H](C(N)=O)N(C(=O)c2ccccc2C(=O)c2ccccc2)C3)c1 (some centres undefined),-6,4,0,-2,8,x,x,
O=C(NCc1ccc2c(c1)OCO2)C1CC(=O)N(c2ccc(Cl)cc2)C1 (centres undefined),3,-2,4,1,-7,x,x,
CCOc1cc(/C=C2\C(=O)N(c3ccc(C(N)=O)cc3)N=C2C)ccc1OC(=O)c1cccs1,-15,0,58*,12*,27,6,7,PREPL inh cf=91*
C=CCNc1sc(C(=O)c2ccccc2)c(N)c1-c1nc2ccccc2s1,6,12,10,6,12,x,x,
O=C(C1=C[C@H](c2ccc(Br)cc2)C[C@H](OCCCCO)O1)N1CCN(Cc2ccc3c(c2)OCO3)CC1,1,-1,34,2,-5,x,x,
N#Cc1c(NC(=O)c2ccc(Br)o2)n(-c2ccccc2)c2nc3ccccc3nc12,58*,9,5,11*,8,33*,16*,Rpn11 inh conf=6;MMP-2 inh=-33;Thrombin inh=-14
O=C(NC(Cc1ccccc1)C(=O)O)/C(=C/c1ccc(Cl)cc1)NC(=O)c1ccco1 (centres undefined),4,-2,2,-1,-3,x,x,
COc1ccc(CN2C[C@@H](CO)O[C@@H](n3cnc4c(NC5CC5)ncnc43)C2)cc1,-1,x,x,x,-3,x,x,
O=C(Nc1ccc(N2CCCC2)cc1)c1ccccc1[N+](=O)[O-],2,19*,30,1,27*,x,x,PP1 confirm=-4;PP5 counter=-2;NadD conf=16
CCNc1ncnc2[nH]ncc12,-1,x,x,x,-3,x,x,
Cc1ccc(OCCn2cc(/C=N/NC(=O)c3ccncc3)c3ccccc32)cc1,-2,8,52*,9.9*,-5,1,3,PREPL inh cf=65*
S=C1NC2(CCCCC2)NN1c1ccccc1,-4,-1,2,-3,1,x,x,
O=C(C1=C(O)C(=O)N(CCCn2ccnc2)C1c1ccccc1)c1ccco1 (centres undefined),-1,1,4,2,-4,x,x,
C=CCN1C=C2C(=O)C(C)(OC(=O)CCC(=O)OC)C(=O)C(Br)=C2C=C1c1ccc(OC)cc1 (centres undefined),-21,7,74*,12*,7,38*,18*,PREPL inh cf=58*
SMILES,Rpn11 inh,PP1 inh,PREPL inhibitor,PP5 inh,NadD inh,PP5 inh confirm,PP1 inh counter,others
Cc1cccc(N/C(N)=N/c2nc3c(c(=O)[nH]2)CCCC3)c1,-1,-1,18,13*,-4,-8,-6,
CCCCCC(=O)N1CC2(CC(c3cccc(NC(=O)CC(c4ccccc4)c4ccccc4)c3)=NO2)C[C@@H]1C(N)=O (some centres undefined),13,2,9,3,10,x,x,
Cc1ccccc1NC1=C/C(=N\S(=O)(=O)c2cccs2)c2ccccc2C1=O,10,2,33,15*,0,51*,4,
OC(c1ccc(Cl)c(Cl)c1)c1ncc(-c2ccccc2F)[nH]1 (centres undefined),1,x,x,x,-4,x,x,
CCCOc1ccc(N)cc1N,-44,16*,29,11*,44*,x,x,PP1 confirm=-3;PP5 counter=24*;NadD conf=-3
Cc1ccc(S(=O)(=O)NNc2ccccc2)c(C)c1,-3,4,-6,3,13,x,x,
C[C@H]1CN([C@@H](C)CO)C(=O)c2cccc(NC(=O)Nc3ccc(C(F)(F)F)cc3)c2O[C@@H]1CN(C)Cc1ccc(Cl)c(Cl)c1,5,x,-15,x,1,x,x,
Nc1ncn(-c2ncc(C(F)(F)F)cc2Cl)n1,1,-5,-1,1,-5,x,x,
COc1cc(OC)c(C2C(C(=O)Nc3ccc(C)cc3C)=C(C)Nc3ncnn32)cc1OC (centres undefined),-5,2,21,15*,-3,-3,-3,
Cc1cc(/C=C(\C#N)C(=O)OCC(=O)N(C)c2c(N)n(Cc3ccccc3)c(=O)[nH]c2=O)c(C)n1CC(C)C,9,x,x,x,2,x,x,
